Compounds without any hit were thinned out: in the full panel of roughly 83,000, 20% have a hit.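 Note: values are percent growth. 100 is the growth of untreated cells, values between 100 and 0 indicate rising inhibition; between -100 and 0 indicates cell death.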 Values without a mark were called inactive. Activity calls are given as the source filed them. The calls were made as follows: active = growth percent below 10; inactive = the rest.

The source of these data is PubChem BioAssay (NCI).

Test systems include NCI-H23 lung; NCI-H226 lung; NCI-H322M lung; HOP-62 NSCLC; NCI-H460 lung; HOP-92 NSCLC; NCI-H522 lung; A549/ATCC NSCLC; 786-0 renal; COLO 205 colon.
Assay in all cases: NCI-60 one-dose screen, 48 h (100 = growth as untreated, 0 = no growth, -100 = all killed)
Common to all, as to conditions: 10 µM

Regarding `CC1CC(c2ccc(N(C)C)cc2)=NN1c1nc(O)c(C2=c3cc(Br)ccc3=NC2=O)s1` (stereo not given), the growth is 1.13% (active) in the assay on NCI-H23 lung; 77.8% with NCI-H226 lung; 112% in the assay with NCI-H322M lung; 92.7% in the assay on HOP-62 NSCLC; 63.8% with NCI-H460 lung; 83.8% with HOP-92 NSCLC. In addition, the growth in the assay on NCI-H522 lung is 70.2%; in the assay on A549/ATCC NSCLC, 72.6%; in the assay with 786-0 renal, 94%; with COLO 205 colon it was 99.7%.
Consider `CCOP(=O)(OCC)O[C@H]1CCC(=O)[C@@H]2[C@H]1[C@H]1C[C@@H]3[C@@]4(C)CCCC(C)(C(=O)OC)[C@@H]4CC[C@@]23C=C1C(C)C` (stereo not given in full), for which the growth was 50.3% with NCI-H23 lung; 48.9% in the assay with NCI-H226 lung; 102% with NCI-H322M lung; 76.8% in the assay on HOP-62 NSCLC; 66.4% in the assay with NCI-H460 lung; 46.8% in the assay with HOP-92 NSCLC. Besides, the growth is 31.6% with NCI-H522 lung, 49.7% with A549/ATCC NSCLC, 63.3% with 786-0 renal and 47.6% with COLO 205 colon.
For `O=C(c1ccc(Cl)cc1)C1[C@H](c2ccc(Br)cc2)[C@@H](c2ccccc2)NC12C(=O)Nc1ccccc12` (stereo not given in full), the growth was -35.9% (active) in the assay with NCI-H23 lung; -72.4% (active) with NCI-H226 lung; 19.9% in the assay with NCI-H322M lung; -18.9% (active) in the assay with HOP-62 NSCLC; -33.8% (active) in the assay on NCI-H460 lung; -18% (active) with HOP-92 NSCLC. Also, the growth in the assay on NCI-H522 lung is -4.55% (active); in the assay with A549/ATCC NSCLC, 15%; with 786-0 renal it was -4.41% (active); with COLO 205 colon it was -88.9% (active).
As for `COc1ccc(C2NC(=S)NC(C)=C2C(=O)OC(C)C)cc1OC` (stereo not given), the growth with NCI-H23 lung is 111%; in the assay on NCI-H226 lung, 94.8%; with NCI-H322M lung, 96.8%; in the assay with HOP-62 NSCLC, 103%; with NCI-H460 lung it was 114%; in the assay with HOP-92 NSCLC, 101%. Also, the growth in the assay on NCI-H522 lung is 102%; in the assay on A549/ATCC NSCLC it was 114%; in the assay with 786-0 renal it was 93.2%; in the assay with COLO 205 colon, 140%.
For the compound `Cc1ccc(C(=O)N/C(=C2/OCCN2C)[P+](c2ccccc2)(c2ccccc2)c2ccccc2)cc1`, the growth was 85.1% with NCI-H23 lung; 92.9% in the assay with NCI-H226 lung; 100% with NCI-H322M lung; 96.9% in the assay with HOP-62 NSCLC; 83.8% in the assay on NCI-H460 lung; 60.3% with HOP-92 NSCLC. Besides, the growth with NCI-H522 lung is 57.8%; with A549/ATCC NSCLC, 97.8%; in the assay with 786-0 renal, 103%; in the assay on COLO 205 colon it was 57.9%.
For `CCOC(=O)C1NN(c2ccc(S(N)(=O)=O)cc2)c2nc3nc(-c4cccs4)cc(-c4cccs4)c3c(=O)n21` (stereo not given), the growth with NCI-H23 lung is 96.6%; with NCI-H226 lung it was 5.85% (active); with NCI-H322M lung, 99.7%; with HOP-62 NSCLC, 109%; with NCI-H460 lung, 77.6%; in the assay on HOP-92 NSCLC it was 61.5%. Moreover, the growth in the assay on NCI-H522 lung is 77.2%; in the assay with A549/ATCC NSCLC, 90.9%; in the assay with 786-0 renal it was 78.7%; with COLO 205 colon it was 81.1%.
As for `COc1ccc2cc([C@H](C)C(=O)NCc3ccccc3)ccc2c1`, the growth is 33.6% in the assay on NCI-H23 lung; 59.5% in the assay with NCI-H226 lung; 49.7% in the assay on NCI-H322M lung; 41.8% with HOP-62 NSCLC; 17.7% with NCI-H460 lung; 104% in the assay on HOP-92 NSCLC. Further, the growth in the assay with NCI-H522 lung was -5.33% (active); in the assay on A549/ATCC NSCLC, 59.7%; in the assay on 786-0 renal, 59.7%; in the assay with COLO 205 colon, 0.915% (active).
For `COc1ccc(N(C)c2cc(C#N)nc3ccccc23)cc1/C=C/C(=O)NO`, the growth is -83.4% (active) with NCI-H23 lung; -39% (active) with NCI-H226 lung; 0.0682% (active) in the assay with NCI-H322M lung; -48% (active) in the assay with HOP-62 NSCLC; 0.587% (active) in the assay on NCI-H460 lung; -12.2% (active) in the assay on HOP-92 NSCLC. The growth was -75.4% (active) in the assay with NCI-H522 lung, 7.16% (active) in the assay with A549/ATCC NSCLC, -9.47% (active) in the assay with 786-0 renal and -34.2% (active) in the assay on COLO 205 colon.
Regarding `N#Cc1c(NC(=O)c2cccc(C(F)(F)F)c2)sc2c1CCC(O)=C2`, the growth was 22.3% in the assay on NCI-H23 lung; 54.7% in the assay on NCI-H226 lung; 49.2% in the assay with NCI-H322M lung; 55% with HOP-62 NSCLC; 30.3% with NCI-H460 lung; 11.2% in the assay with HOP-92 NSCLC. Further, the growth in the assay on NCI-H522 lung was 11.2%; with A549/ATCC NSCLC it was 35.7%; in the assay on 786-0 renal it was 62.1%; in the assay with COLO 205 colon it was 90.2%.
For the compound `C/C(=C\c1ccc(O)cc1O)c1ccc2ccc(O)cc2[o+]1`, the growth in the assay with NCI-H23 lung was 45.8%; in the assay with NCI-H226 lung, 66.2%; in the assay on NCI-H322M lung, 78.1%; with HOP-62 NSCLC, 54.9%; in the assay on NCI-H460 lung it was 56.8%; in the assay on HOP-92 NSCLC, 83.8%. Besides, the growth is 55% in the assay on NCI-H522 lung, 91.9% with A549/ATCC NSCLC, 52.9% in the assay with 786-0 renal and 116% with COLO 205 colon.
As for `C=C[C@H]1[C@H](O[C@@H]2OC(CO)[C@@H](O)[C@H](O)C2OC(=O)c2c(O)cc(O)cc2-c2cccc(O)c2)OC=C2C(=O)OCC[C@H]21` (stereo not given in full), the growth with NCI-H23 lung is 96.5%; with NCI-H226 lung it was 98.8%; with NCI-H322M lung, 93.8%; in the assay on HOP-62 NSCLC, 93.6%; with NCI-H460 lung it was 107%; with HOP-92 NSCLC it was 132%. Moreover, the growth is 106% with NCI-H522 lung, 95.3% with A549/ATCC NSCLC, 105% in the assay on 786-0 renal and 107% in the assay with COLO 205 colon.
With `CCCCSc1nc(Nc2ccc(/C(C)=N/NC(N)=S)cc2)c(C#N)c(-c2ccc(F)cc2)n1`, the growth in the assay on NCI-H23 lung is 21%; in the assay on NCI-H226 lung, 20.7%; in the assay with NCI-H322M lung it was 53.8%; with HOP-62 NSCLC, 22.7%; in the assay with NCI-H460 lung, 18.4%; in the assay on HOP-92 NSCLC, -18.5% (active). For the same compound, the growth with NCI-H522 lung is 43.9%; in the assay with A549/ATCC NSCLC, 8.95% (active); in the assay with 786-0 renal, -20.5% (active); in the assay with COLO 205 colon, 47.1%.
As to `CCOc1ccc(/C=N/NC(=O)Cn2nc(Cc3ccc([N+](=O)[O-])cc3)c3onc(C)c3c2=O)cc1`, the growth in the assay on NCI-H23 lung was 28.8%; with NCI-H226 lung, -21.1% (active); in the assay on NCI-H322M lung, 29.4%; in the assay on HOP-62 NSCLC, -17.3% (active); with NCI-H460 lung it was -9.53% (active); in the assay with HOP-92 NSCLC, -44.6% (active). Besides, the growth with NCI-H522 lung is 47.6%; with A549/ATCC NSCLC, -23.6% (active); in the assay with 786-0 renal, -79.7% (active); with COLO 205 colon, 53.7%.
